Measurements reported in the supplement of paper PMC10849652.
Of roughly 8,800 targets only a part is listed; those with a hit were picked by preference. About 0.5% of all pairs of compound and target were hits.

How the values were obtained:
Test in all cases: log2 fold change, soluble protein after heating vs DMSO (PISA); higher = thermal stabilisation; K562 lysate, 10 uM; active = over 0.2 and 3.5 SD of the protein, either way, in both replicates (recomputed)
lapatinib = compound: CS(=O)(=O)CCNCc1ccc(-c2ccc3ncnc(Nc4ccc(OCc5cccc(F)c5)c(Cl)c4)c3c2)o1 [lapatinib]
Procedure, shortened: (§1)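 Pellets of K562 cells were dounce-homogenised in PBS pH 7.4 with 1 mM MgCl2, and the crude extract was held at 1 mg/mL protein for a 30 min treatment with 10 μM compound. Aliquots were heated for 3 min over 48°C-58°C and pooled before NP-40 was added to 0.5% at 4°C. The supernatant from 21,000xg for 90 min was quantified by TMTpro 16plex LC-MS/MS with channel sums equalised. Values are reported from duplicates as log-two fold change in thermal stability relative to solvent controls.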

pictilisib = compound: CS(=O)(=O)N1CCN(Cc2cc3nc(-c4cccc5[nH]ncc45)nc(N4CCOCC4)c3s2)CC1 [pictilisib]
Procedure, shortened: as §1

crizotinib = compound: C[C@@H](Oc1cc(-c2cnn(C3CCNCC3)c2)cnc1N)c1c(Cl)ccc(F)c1Cl [crizotinib]
Procedure, shortened: as §1

duvelisib = compound: C[C@H](Nc1ncnc2nc[nH]c12)c1cc2cccc(Cl)c2c(=O)n1-c1ccccc1 [duvelisib]
Procedure, shortened: as §1

gandotinib = compound: Cc1cc(Nc2cc(CN3CCOCC3)c3nc(C)c(Cc4ccc(Cl)cc4F)n3n2)n[nH]1 [gandotinib]
Procedure, shortened: as §1

tozasertib = compound: Cc1cc(Nc2cc(N3CCN(C)CC3)nc(Sc3ccc(NC(=O)C4CC4)cc3)n2)n[nH]1 [tozasertib]
Procedure, shortened: as §1

doramapimod = compound: Cc1ccc(-n2nc(C(C)(C)C)cc2NC(=O)Nc2ccc(OCCN3CCOCC3)c3ccccc23)cc1 [doramapimod]
Procedure, shortened: as §1

bafetinib = compound: Cc1ccc(NC(=O)c2ccc(CN3CC[C@H](N(C)C)C3)c(C(F)(F)F)c2)cc1Nc1nccc(-c2cncnc2)n1 [bafetinib]
Procedure, shortened: as §1

[1] = compound: Cc1cccc(CC(=O)N2CCc3c2ccc(-c2cn(C)c4ncnc(N)c24)c3F)n1
Procedure, shortened: as §1

nilotinib = compound: Cc1cn(-c2cc(NC(=O)c3ccc(C)c(Nc4nccc(-c5cccnc5)n4)c3)cc(C(F)(F)F)c2)cn1 [nilotinib]
Procedure, shortened: as §1

[2] = compound: Cc1nc(Nc2n[nH]c3c2CN(C(=O)N[C@H](CN(C)C)c2ccccc2)C3(C)C)c2sccc2n1
Procedure, shortened: as §1

dasatinib = compound: Cc1nc(Nc2ncc(C(=O)Nc3c(C)cccc3Cl)s2)cc(N2CCN(CCO)CC2)n1 [dasatinib]
Procedure, shortened: as §1

[3] = compound: Cc1ncc(-c2ccnc(Nc3ccc(S(C)(=O)=O)cc3)n2)n1C(C)C
Procedure, shortened: as §1

[4] = compound: Cn1cc(-c2ccc3c(c2)CCN3C(=O)Cc2cccc(C(F)(F)F)c2)c2c(N)ncnc21
Procedure, shortened: as §1

quisinostat = compound: Cn1cc(CNCC2CCN(c3ncc(C(=O)NO)cn3)CC2)c2ccccc21 [quisinostat]
Procedure, shortened: as §1

tipifarnib = compound: Cn1cncc1[C@@](N)(c1ccc(Cl)cc1)c1ccc2c(c1)c(-c1cccc(Cl)c1)cc(=O)n2C [tipifarnib]
Procedure, shortened: as §1

[5] = compound: NC(=O)c1cnc(N[C@@H]2CCCC[C@@H]2N)nc1Nc1cccc(-n2nccn2)c1
Procedure, shortened: as §1

[6] = compound: NC1(c2ccc(-c3nc4ccn5c(=O)[nH]nc5c4cc3-c3ccccc3)cc2)CCC1
Procedure, shortened: as §1

[7] = compound: C[C@H](C1=CC=C(C=C1)C(=O)NC2=C3C=CNC3=NC=C2)N
Procedure, shortened: as §1

[8] = compound: NC(=O)Nc1cc(-c2cccc(F)c2)sc1C(=O)N[C@H]1CCCNC1
Procedure, shortened: as §1

Measured: log2 fold change

ROCK1 (UniProt Q13464)
Sequence of UniProt Q13464 (Q13464 whole entry, looked up): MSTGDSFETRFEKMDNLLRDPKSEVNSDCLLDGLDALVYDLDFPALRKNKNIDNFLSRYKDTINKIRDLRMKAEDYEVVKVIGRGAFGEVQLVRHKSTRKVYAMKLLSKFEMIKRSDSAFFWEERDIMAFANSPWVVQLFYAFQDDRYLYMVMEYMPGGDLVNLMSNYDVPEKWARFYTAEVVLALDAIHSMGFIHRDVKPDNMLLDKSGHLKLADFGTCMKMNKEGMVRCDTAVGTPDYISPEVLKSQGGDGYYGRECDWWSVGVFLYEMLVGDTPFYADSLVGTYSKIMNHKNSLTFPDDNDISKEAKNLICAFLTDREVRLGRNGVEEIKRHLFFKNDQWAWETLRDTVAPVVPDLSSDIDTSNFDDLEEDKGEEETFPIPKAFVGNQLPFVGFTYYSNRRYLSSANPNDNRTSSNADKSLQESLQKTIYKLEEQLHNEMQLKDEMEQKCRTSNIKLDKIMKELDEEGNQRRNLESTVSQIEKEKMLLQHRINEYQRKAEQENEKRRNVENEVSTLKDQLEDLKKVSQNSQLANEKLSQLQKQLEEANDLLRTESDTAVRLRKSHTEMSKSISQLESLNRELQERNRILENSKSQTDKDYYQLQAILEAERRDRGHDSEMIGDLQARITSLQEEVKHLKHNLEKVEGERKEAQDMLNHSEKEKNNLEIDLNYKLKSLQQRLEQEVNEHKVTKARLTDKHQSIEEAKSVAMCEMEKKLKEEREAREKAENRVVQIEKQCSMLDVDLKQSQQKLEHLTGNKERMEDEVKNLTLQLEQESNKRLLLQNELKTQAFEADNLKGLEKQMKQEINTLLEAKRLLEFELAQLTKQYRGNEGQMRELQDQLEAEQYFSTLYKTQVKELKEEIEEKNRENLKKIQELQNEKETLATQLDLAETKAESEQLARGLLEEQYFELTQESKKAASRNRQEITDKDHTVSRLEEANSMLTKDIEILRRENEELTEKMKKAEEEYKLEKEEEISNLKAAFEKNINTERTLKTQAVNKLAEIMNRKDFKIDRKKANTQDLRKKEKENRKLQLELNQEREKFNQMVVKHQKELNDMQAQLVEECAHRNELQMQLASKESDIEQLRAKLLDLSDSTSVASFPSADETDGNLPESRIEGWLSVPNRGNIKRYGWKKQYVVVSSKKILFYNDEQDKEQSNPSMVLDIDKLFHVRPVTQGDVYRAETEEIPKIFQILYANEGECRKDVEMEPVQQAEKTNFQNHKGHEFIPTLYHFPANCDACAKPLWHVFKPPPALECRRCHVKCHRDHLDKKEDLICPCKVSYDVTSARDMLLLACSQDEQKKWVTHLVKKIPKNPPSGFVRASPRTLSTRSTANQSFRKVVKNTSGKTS
inactive: lapatinib -0.003 | pictilisib -0.021 | crizotinib 0.011 | duvelisib 0.006 | gandotinib -0.04 | tozasertib 0.027 | doramapimod -0.025 | bafetinib -0.016 | [1] 0.031 | nilotinib -0.013 | [2] -0.001 | dasatinib -0.004 | [3] 0.006 | [4] 0.011 | quisinostat -0.01 | tipifarnib 0.001 | [5] 0.009 | [6] 0.013

RNASEH2B (UniProt Q5TBB1)
Sequence of UniProt Q5TBB1 (Q5TBB1 whole entry, looked up): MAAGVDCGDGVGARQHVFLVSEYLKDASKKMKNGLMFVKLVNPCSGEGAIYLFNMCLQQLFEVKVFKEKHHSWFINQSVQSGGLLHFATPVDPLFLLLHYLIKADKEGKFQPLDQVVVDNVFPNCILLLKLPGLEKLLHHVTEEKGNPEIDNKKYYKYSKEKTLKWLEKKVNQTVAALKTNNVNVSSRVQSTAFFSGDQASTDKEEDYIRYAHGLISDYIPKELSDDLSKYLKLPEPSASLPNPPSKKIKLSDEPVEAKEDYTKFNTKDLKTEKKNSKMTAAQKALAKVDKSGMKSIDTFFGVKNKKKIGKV
inactive: lapatinib 0.001 | pictilisib 0.039 | crizotinib -0.049 | [7] 0.126 | duvelisib 0.03 | gandotinib -0.126 | tozasertib 0.055 | doramapimod 0.041 | bafetinib 0.027 | [1] -0.064 | nilotinib 0.024 | [2] 0.007 | dasatinib -0.024 | [3] -0.001 | [4] -0.011 | quisinostat -0.059 | tipifarnib -0.009 | [8] 0.037 | [5] 0.004 | [6] -0.015

RABEPK (UniProt Q7Z6M1)
Sequence of UniProt Q7Z6M1 (Q7Z6M1 whole entry, looked up): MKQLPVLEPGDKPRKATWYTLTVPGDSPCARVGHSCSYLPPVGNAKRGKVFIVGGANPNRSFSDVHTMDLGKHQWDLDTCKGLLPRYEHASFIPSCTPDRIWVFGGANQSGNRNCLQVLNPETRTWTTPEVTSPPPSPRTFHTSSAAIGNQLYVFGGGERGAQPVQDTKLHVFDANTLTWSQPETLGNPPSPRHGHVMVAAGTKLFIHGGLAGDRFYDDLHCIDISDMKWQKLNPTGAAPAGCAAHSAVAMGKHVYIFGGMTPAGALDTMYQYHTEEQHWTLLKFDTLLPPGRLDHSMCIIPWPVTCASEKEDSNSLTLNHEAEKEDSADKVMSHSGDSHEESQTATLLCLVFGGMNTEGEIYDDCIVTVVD
inactive: lapatinib 0.003 | pictilisib -0.016 | crizotinib -0.008 | [7] -0.069 | duvelisib 0.018 | gandotinib 0.007 | tozasertib -0.033 | doramapimod 0.005 | bafetinib 0.024 | [1] 0.04 | nilotinib -0.003 | [2] 0.005 | dasatinib 0.005 | [3] -0.01 | [4] 0.012 | quisinostat 0.004 | tipifarnib 0.007 | [8] -0.018 | [5] 0.013 | [6] 0.002

RYR1 (UniProt P21817)
active: quisinostat -0.392
inactive: lapatinib 0.028 | pictilisib -0.048 | crizotinib -0.229 | [7] -0.017 | duvelisib -0.032 | gandotinib -0.027 | tozasertib 0.04 | doramapimod 0.112 | bafetinib -0.13 | [1] 0.016 | dasatinib -0.032 | [4] -0.061 | [8] 0.046 | [5] 0.029 | [6] 0.003

SAMD4A (UniProt Q9UPU9)
Sequence of UniProt Q9UPU9 (Q9UPU9 whole entry, looked up): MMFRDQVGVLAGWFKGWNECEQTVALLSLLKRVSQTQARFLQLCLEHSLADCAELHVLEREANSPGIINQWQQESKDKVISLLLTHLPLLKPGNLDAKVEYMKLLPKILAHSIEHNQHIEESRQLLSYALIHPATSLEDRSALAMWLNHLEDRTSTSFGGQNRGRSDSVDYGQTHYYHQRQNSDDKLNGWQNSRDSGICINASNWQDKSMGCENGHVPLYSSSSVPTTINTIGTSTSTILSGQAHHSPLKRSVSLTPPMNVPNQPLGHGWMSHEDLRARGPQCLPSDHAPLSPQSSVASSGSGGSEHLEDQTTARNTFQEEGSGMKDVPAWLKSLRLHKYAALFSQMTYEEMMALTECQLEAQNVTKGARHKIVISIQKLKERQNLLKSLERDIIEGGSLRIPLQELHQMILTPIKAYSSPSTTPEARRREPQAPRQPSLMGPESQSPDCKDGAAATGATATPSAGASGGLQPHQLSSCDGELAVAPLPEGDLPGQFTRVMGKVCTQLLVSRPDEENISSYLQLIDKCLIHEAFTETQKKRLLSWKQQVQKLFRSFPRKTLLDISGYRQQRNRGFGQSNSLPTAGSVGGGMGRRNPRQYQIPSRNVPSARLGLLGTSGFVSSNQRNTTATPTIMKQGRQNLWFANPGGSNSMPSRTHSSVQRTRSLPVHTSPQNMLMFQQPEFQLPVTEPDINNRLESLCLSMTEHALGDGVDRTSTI
inactive: lapatinib 0.282 | pictilisib 0.047 | crizotinib -0.041 | [7] -0.064 | duvelisib -0.046 | gandotinib -0.036 | tozasertib 0.088 | doramapimod 0.019 | bafetinib -0.215 | [1] 0.101 | dasatinib -0.228 | [4] -0.005 | quisinostat -0.069 | [8] 0.058 | [5] -0.023 | [6] 0.012

RHOA (UniProt P61586)
active: [7] 0.345
inactive: lapatinib 0.009 | pictilisib 0.314 | crizotinib 0.035 | duvelisib -0.023 | gandotinib -0.058 | tozasertib -0.092 | doramapimod -0.036 | bafetinib 0.08 | [1] -0.138 | nilotinib -0.08 | [2] 0.104 | dasatinib 0.017 | [3] -0.008 | [4] -0.013 | quisinostat 0.167 | tipifarnib -0.021 | [8] -0.004 | [5] 0.008 | [6] -0.062

RIC1 (UniProt Q4ADV7)
Sequence of UniProt Q4ADV7 (Q4ADV7 whole entry, looked up): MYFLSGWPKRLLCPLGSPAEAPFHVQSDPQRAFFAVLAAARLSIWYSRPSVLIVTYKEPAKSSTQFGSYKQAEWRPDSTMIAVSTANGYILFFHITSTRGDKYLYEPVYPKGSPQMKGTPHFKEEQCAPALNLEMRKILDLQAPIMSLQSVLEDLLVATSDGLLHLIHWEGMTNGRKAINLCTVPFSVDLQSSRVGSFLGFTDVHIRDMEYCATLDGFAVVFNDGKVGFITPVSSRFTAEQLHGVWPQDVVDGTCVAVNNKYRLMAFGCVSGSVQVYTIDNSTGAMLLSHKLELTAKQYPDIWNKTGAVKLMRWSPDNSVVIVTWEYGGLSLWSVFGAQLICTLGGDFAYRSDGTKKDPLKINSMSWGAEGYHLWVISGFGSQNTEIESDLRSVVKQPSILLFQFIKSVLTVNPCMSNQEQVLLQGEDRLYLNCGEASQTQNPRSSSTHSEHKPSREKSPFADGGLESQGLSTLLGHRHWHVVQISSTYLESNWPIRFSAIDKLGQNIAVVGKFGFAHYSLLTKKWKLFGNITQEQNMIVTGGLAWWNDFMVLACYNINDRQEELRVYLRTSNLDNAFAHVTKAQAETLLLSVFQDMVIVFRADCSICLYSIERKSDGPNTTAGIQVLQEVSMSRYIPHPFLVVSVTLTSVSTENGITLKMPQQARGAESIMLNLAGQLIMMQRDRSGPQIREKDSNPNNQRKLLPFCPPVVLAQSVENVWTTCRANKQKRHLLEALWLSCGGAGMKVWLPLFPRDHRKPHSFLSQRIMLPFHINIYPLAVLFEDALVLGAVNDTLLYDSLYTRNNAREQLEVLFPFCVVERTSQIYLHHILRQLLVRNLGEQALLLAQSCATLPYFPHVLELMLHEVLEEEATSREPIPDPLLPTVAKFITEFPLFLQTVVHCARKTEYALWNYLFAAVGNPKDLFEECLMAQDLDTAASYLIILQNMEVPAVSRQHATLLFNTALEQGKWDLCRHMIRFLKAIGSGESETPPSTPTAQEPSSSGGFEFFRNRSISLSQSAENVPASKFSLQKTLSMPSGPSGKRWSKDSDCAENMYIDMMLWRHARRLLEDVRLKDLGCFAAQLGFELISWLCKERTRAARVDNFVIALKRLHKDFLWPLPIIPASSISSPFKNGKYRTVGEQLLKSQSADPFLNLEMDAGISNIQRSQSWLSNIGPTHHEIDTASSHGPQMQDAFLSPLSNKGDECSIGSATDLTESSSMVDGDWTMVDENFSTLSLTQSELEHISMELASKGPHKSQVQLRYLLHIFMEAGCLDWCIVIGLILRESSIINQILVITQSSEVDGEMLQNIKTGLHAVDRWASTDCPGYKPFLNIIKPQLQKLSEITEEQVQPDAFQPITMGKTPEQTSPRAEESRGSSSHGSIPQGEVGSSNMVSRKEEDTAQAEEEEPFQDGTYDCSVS
active: bafetinib 0.3
inactive: lapatinib 0.016 | pictilisib -0.02 | crizotinib -0.06 | [7] -0.032 | duvelisib -0.048 | gandotinib -0.092 | tozasertib 0.01 | doramapimod 0.026 | [1] 0.108 | nilotinib -0.069 | [2] 0.033 | dasatinib 0.001 | [3] 0.086 | [4] 0.008 | quisinostat -0.169 | tipifarnib 0.085 | [8] 0.097 | [5] -0.085 | [6] 0.002

RAPGEF4 (UniProt Q8WZA2)
inactive: lapatinib -0.061 | pictilisib 0.047 | crizotinib -0.24 | duvelisib 0.104 | gandotinib 0.38 | tozasertib -0.088 | doramapimod -0.041 | bafetinib -0.212 | [1] 0.543 | dasatinib -0.092 | [4] -0.061 | quisinostat -0.491 | [8] 0.16 | [5] 0.064 | [6] -0.192
active: [7] -0.804

QTRT2 isoform 4 (UniProt Q9H974)
active: [7] -0.297 | [1] 0.256
inactive: lapatinib -0.016 | pictilisib -0.037 | crizotinib -0.018 | duvelisib -0.008 | gandotinib 0.185 | tozasertib 0.003 | doramapimod -0.029 | bafetinib -0.089 | nilotinib -0.001 | [2] -0.024 | dasatinib 0.005 | [3] -0.024 | [4] -0.051 | quisinostat -0.059 | tipifarnib 0.022 | [8] 0.022 | [5] 0.004 | [6] 0.021

RPS9 (UniProt P46781)
active: [7] 0.244
inactive: lapatinib -0.012 | pictilisib 0.009 | crizotinib 0.061 | duvelisib 0.006 | gandotinib -0.087 | tozasertib 0.016 | doramapimod -0.023 | bafetinib 0.034 | [1] -0.07 | nilotinib 0.001 | [2] -0.023 | dasatinib 0.067 | [3] -0.039 | [4] 0.023 | quisinostat 0.141 | tipifarnib 0.022 | [8] -0.037 | [5] -0.015 | [6] 0.039

SEC16A isoform 5 (UniProt O15027)
inactive: lapatinib -0.019 | pictilisib -0.044 | crizotinib 0.018 | [7] -0.039 | duvelisib -0.013 | gandotinib -0.014 | tozasertib -0.001 | doramapimod -0.002 | bafetinib 0.031 | [1] 0.029 | nilotinib -0.119 | [2] 0.008 | dasatinib -0.007 | [3] 0.006 | [4] -0.002 | quisinostat -0.054 | tipifarnib -0.036 | [8] 0.032 | [5] 0.004 | [6] -0.011

REEP6 (UniProt Q96HR9)
Sequence of UniProt Q96HR9 (Q96HR9 whole entry, looked up): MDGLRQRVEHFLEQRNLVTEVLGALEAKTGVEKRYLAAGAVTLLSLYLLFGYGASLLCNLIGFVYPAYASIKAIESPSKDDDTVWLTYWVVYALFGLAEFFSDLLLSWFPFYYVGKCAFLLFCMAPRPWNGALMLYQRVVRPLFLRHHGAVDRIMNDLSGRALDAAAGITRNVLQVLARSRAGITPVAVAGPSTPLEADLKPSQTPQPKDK
inactive: lapatinib 0.066 | pictilisib 0.047 | crizotinib -0.04 | [7] -0.269 | duvelisib -0.006 | gandotinib 0.056 | tozasertib 0.097 | doramapimod 0.052 | bafetinib -0.031 | [1] 0.078 | nilotinib 0.058 | [2] 0.1 | dasatinib 0.204 | [3] 0.041 | [4] 0.009 | quisinostat -0.072 | tipifarnib 0.001 | [8] -0.03 | [5] 0.155 | [6] -0.023

RPAP1 (UniProt Q9BWH6)
inactive: lapatinib -0.012 | pictilisib -0.027 | crizotinib -0.026 | [7] -0.026 | duvelisib 0.021 | gandotinib -0.002 | tozasertib 0.018 | doramapimod 0.001 | bafetinib -0.041 | [1] 0 | nilotinib -0.002 | [2] 0.014 | dasatinib -0.027 | [3] -0.01 | [4] 0.032 | quisinostat -0.02 | tipifarnib -0.01 | [8] 0.013 | [5] 0.029 | [6] 0.004

SELENOK (UniProt Q9Y6D0)
Sequence of UniProt Q9Y6D0 (Q9Y6D0 whole entry, looked up): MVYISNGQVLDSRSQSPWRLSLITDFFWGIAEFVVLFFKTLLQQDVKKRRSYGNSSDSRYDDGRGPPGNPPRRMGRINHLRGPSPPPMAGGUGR
inactive: lapatinib -0.065 | pictilisib -0.048 | duvelisib 0.082 | bafetinib -0.027 | nilotinib -0.009 | [2] -0.032 | dasatinib 0.082 | [3] 0.064 | [4] -0.032 | tipifarnib -0.077 | [5] 0.001
active: [7] -0.543 | gandotinib 0.52 | [1] 0.542

RHOU (UniProt Q7L0Q8)
inactive: lapatinib -0.05 | crizotinib -0.002 | duvelisib 0.024 | gandotinib -0.031 | tozasertib 0.113 | doramapimod 0.038 | [1] 0.056 | nilotinib -0.032 | [2] -0.028 | dasatinib -0.004 | [3] 0.114 | [4] 0.145 | quisinostat -0.053 | tipifarnib 0.12 | [8] 0.035 | [5] -0.045 | [6] 0.033
active: [7] -0.323

RXRA (UniProt P19793)
inactive: lapatinib -0.045 | crizotinib -0.062 | [7] -0.041 | duvelisib 0 | gandotinib -0.047 | doramapimod 0.019 | [1] 0.126 | nilotinib 0.164 | [2] -0.053 | dasatinib -0.112 | [3] 0.119 | [4] -0.024 | quisinostat -0.028 | tipifarnib 0.011 | [8] 0.027 | [5] 0.024 | [6] -0.014

RNPC3 (UniProt Q96LT9)
Sequence of UniProt Q96LT9 (Q96LT9 whole entry, looked up): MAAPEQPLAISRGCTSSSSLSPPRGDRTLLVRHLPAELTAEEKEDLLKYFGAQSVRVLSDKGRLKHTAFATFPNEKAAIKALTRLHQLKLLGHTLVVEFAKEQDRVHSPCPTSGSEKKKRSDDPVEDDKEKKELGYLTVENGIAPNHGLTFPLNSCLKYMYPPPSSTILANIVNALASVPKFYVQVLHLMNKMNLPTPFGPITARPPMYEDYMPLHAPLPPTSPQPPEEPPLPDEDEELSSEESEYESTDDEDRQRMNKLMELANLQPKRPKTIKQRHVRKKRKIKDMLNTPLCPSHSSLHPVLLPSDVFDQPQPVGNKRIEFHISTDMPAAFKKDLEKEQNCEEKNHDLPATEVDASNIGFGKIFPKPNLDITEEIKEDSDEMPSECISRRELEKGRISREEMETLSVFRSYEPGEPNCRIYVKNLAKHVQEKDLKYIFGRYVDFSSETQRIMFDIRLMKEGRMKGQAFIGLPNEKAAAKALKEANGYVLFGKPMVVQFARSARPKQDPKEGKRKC
inactive: lapatinib -0.018 | crizotinib -0.043 | [7] 0.036 | duvelisib 0.072 | gandotinib 0.016 | doramapimod -0.115 | [1] -0.115 | nilotinib -0.104 | [2] 0.069 | dasatinib 0.042 | [3] 0.01 | [4] -0.061 | quisinostat -0.071 | tipifarnib -0.075 | [8] -0.063 | [5] -0.056 | [6] 0.06
